Only some compounds are listed: those with a hit (about 1.2% of all), similar ones and a draw of the others.
BioA inh: M. tuberculosis BioA enzyme inhibitors, primary screen, biochemical, plate reader, single point, HTS; inhibition, % at 9.99 µM; purified M. tuberculosis BioA enzyme; 0.096% of 360,000 active; 7,8-diaminopelargonic acid synthase BioA (Mycobacterium tuberculosis); in the data active = inhibition above about 40%
PfHsp40 yeast: rescue of yeast from PfHsp40 toxicity, primary screen, S. cerevisiae, ATP luminescence; S. cerevisiae expressing PfHsp40, growth rescue; growth rescue, % at 12.5 µM; 0.68% of 340,000 active; AID 504582, 2011; in the data active = growth rescue above about 28%, passing the limit was not always enough;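 also: yeast W303a lacking pdr1 and pdr3 grown in galactose medium; growth measured after three days at 30 °C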
DUSP3 inh: VHR1 phosphatase inhibitors, primary screen, biochemical, absorbance, uHTS. Dual specificity protein phosphatase 3 (Homo sapiens), P51452. recombinant VHR phosphatase, pNPP absorbance. inhibition, % at 13.3 µM. 0.52% of 290,000 active; in the data active = inhibition above about 50%
Target sequence (P51452 whole entry, looked up): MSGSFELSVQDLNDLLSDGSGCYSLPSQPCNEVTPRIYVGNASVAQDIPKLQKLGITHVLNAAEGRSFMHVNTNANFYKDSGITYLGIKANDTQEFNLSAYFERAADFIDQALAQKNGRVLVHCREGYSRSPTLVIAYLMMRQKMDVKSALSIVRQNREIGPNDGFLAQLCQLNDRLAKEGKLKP
TcdB inh: TcdB glycohydrolase inhibitors, primary screen, biochemical, single point, plate reader; AID 652162, 2013; TcdB glycohydrolase enzymatic assay; 0.24% of 350,000 active; inhibition, % at 9.99 µM; in the data active = inhibition above about 10%
Y pestis TopoI: Yersinia pestis topoisomerase I inhibitors, primary screen, biochemical, cleavage product accumulation, plate reader, single point. Y. pestis Topo-I cleavage product accumulation. 0.064% of 360,000 active. DNA topoisomerase I (Yersinia pestis CO92). AID 504884, 2011. activity, % at 10 µM; in the data active = activity above about 50%, passing the limit was not always enough
Vc quorum ag: inducers of Vibrio cholerae quorum light production without autoinducers, primary screen, BH1578 luxS cqsA deficient, single point | 0.16% of 350,000 active | activation, % at 18.7 µM | V. cholerae BH1578 lux reporter, luminescence, 6 h; in the data active = activation mostly above about 9.7%, no sharp cut-off
* = called active by the depositor; i = inactive; / = no result shown; ! = not confirmed by another sample.

SMILES	BioA inh	PfHsp40 yeast	DUSP3 inh	TcdB inh	Y pestis TopoI	Vc quorum ag
Cc1cccc(C(=O)O/N=C(\N)Cc2cccc3ccccc23)c1	-0.6	300.2*	17.5	/	6.1	-0.9
Cc1[nH]nc2c1C(c1ccccc1)N(c1ccccc1)C2=O (stereo not drawn)	/	/	/	1.6	/	/
COCC(=O)N1CC[C@@H]2[C@H]1c1cc(-c3cccc(F)c3)ccc1N(C)[C@@H]2CO	/	/	/	0.1	/	/
COc1cc(/C=C/C(=O)OCC(=O)NC(=O)NC(C)C)ccc1O	0.4	0.0	5.4	11.9*	9.0	-0.2
Nc1cc(=O)[nH]c(SCC(=O)N2N=C(c3ccc4ccccc4c3)CC2c2ccccc2)n1 (stereo not drawn)	-0.9	1.1	15.2	-6.0	53.0*	-0.7
CCOC(=O)C1=CCN(S(=O)(=O)c2ccccc2C)C1c1ccccc1 (stereo not drawn)	-3.2	/	/	0.8	/	/
CCOCCCNC(=O)C(NC(=O)c1ccc(NC(C)=O)cc1)c1ccc(C)cc1 (stereo not drawn)	/	-0.5	-4.8	0.1	-6.5	-0.2
Cn1c(Cn2cnc3ccccc32)nc2ccccc21	-5.2	0.4	20.0	/	-8.0	-0.3
O=C(C1COc2ccccc2O1)N1CCN(S(=O)(=O)c2cc(F)ccc2F)CC1 (stereo not drawn)	0.2	0.5	/	2.0	15.1	i
CC(=O)Oc1oc(-c2ccccc2)nc1C=Nc1ccccc1	/	0.0	51.7*	/	5.7	-1.4
COc1cc(CCC(=O)N2CCN(c3ccc([N+](=O)[O-])cc3)CC2)cc(OC)c1OC	7.8	1.0	56.9*	-0.2	2.4	i
O=C(CSc1cccc[n+]1[O-])c1cc(Cl)ccc1Cl	/	80.2*	42.8	-4.1	3.3	-0.3
O=C(NC1CCN(C(=O)Nc2ccccc2)CC1)C1CCCCC1	-2.9	-0.3	51.9*	/	6.3	i
CC1Oc2ccccc2N(Cc2ccccc2Cl)C1=O (stereo not drawn)	/	-0.6	31.2	1.7	28.8	-2.2
COc1ccc(-c2cc(C(=O)N3CCN(c4ccccc4F)CC3)c3ccccc3n2)c(OC)c1	-0.7	376.4*	33.1	1.4	30.0	-0.6
COc1ccc(NC(=O)c2c(Cl)n(C)c3ccccc23)cc1	-0.3	10.9	-4.7	/	6.9	1.3
O=C(Cc1ccc(Cl)cc1)Nc1ccc(Cl)cn1	-1.3	0.3	25.2	0.9	-6.2	-0.2
COc1ccc(CCn2c(C3CCCCC3)nc3c(c(=O)c4ccccc4n3C)c2=O)cc1OC	-2.1	103.9*	13.1	0.1	1.9	7.1
COc1cccc(CN2CCN(C(=O)CC(C)C)CC2)c1	0.4	35.9*	10.5	/	2.3	/
CCCc1c(-c2ccc(F)cc2F)ncn1Cc1cccc(-c2ccccc2)c1	/	/	/	-0.8	/	/
Cc1ccc(N/N=C/c2ccncc2)cc1	2.6	3.9	57.3*	-0.7	-17.2	-0.6
CC(=O)c1cccc(-c2ccnc3c2CC(C(=O)NCc2ccccc2)O3)c1 (stereo not drawn)	-0.6	/	/	10.1*	-1.1	-0.3
CCN1C(=O)CC(n2c(C)nc3ccccc32)C1=O (stereo not drawn)	-1.0	4.6	-26.8	/	3.0	i
CCNC(=O)C1(C)CCCN(Cc2csc(-c3ccc(Cl)cc3)n2)C1 (stereo not drawn)	2.3	/	/	1.3	32.2	-2.5
OCCN(CCO)c1ccc2ccccc2c1	-2.2	-0.7	4.0	3.1	1.4	i
SMILES	BioA inh	PfHsp40 yeast	DUSP3 inh	TcdB inh	Y pestis TopoI	Vc quorum ag
O=C(c1cccc(F)c1)N1CC2(C1)[C@@H](c1ccccc1)[C@@H](CO)N2C(=O)C1CCOCC1	/	/	/	-1.0	/	/
O=C(CSc1ccc2nnc(CCNC(=O)c3ccccc3)n2n1)NCc1ccccc1	-2.7	0.1	45.2	1.4	-6.3	2.0
O=c1[nH]cc(F)c(=O)[nH]1	1.1	256.2*!	-3.0	0.9	2.1	i
CNC[C@@H]1OCCCC[C@@H](C)Oc2ccc(NC(=O)C3CCCCC3)cc2C(=O)N([C@H](C)CO)C[C@H]1C	-3.6	/	/	-0.2	/	/
COc1cc(C(=O)Nc2scc(-c3ccccc3)c2C(=O)O)cc(OC)c1OC	1.6	0.5	13.9	13.1*	9.1	i
Cc1nnc(NC(=O)CSc2nnc3c(n2)[nH]c2ccc(Br)cc23)s1	/	0.1	59.7*	1.5	16.0	-0.2
Cc1ccc(N=Nc2ccc(O)cc2)c(Br)c1	1.1	200.8*	-16.3	2.3	-17.5	i
COc1cccc(CN(C)C(=O)c2ccc(COc3ccc(Cl)cc3)cc2)c1OC	-2.7	12.4	58.5*	0.1	17.3	-4.8
COc1cc(C(=O)Nc2ccc3c(c2)OCO3)ccc1-n1cnnn1	2.5	-0.3	22.6	/	3.1	0.8
O=C(O)c1cccc(NC(=O)c2cccc(S(=O)(=O)Nc3cccc([N+](=O)[O-])c3)c2)c1	-1.4	-1.3	-4.5	-0.1	1.1	i
COc1cc(/C=C/C(=O)OCC(=O)N(C)Cc2ccccc2)cc(OC)c1OC	3.3	-0.4	/	-0.4	33.2	-1.8
CNS(=O)(=O)c1ccc(CCC(=O)N2CCOCC2)cc1	0.0	0.2	/	0.7	-0.5	-0.8
COc1ccc(C(NC(C)=O)c2cc(Cl)c3cccnc3c2O)cc1 (stereo not drawn)	-5.0	1.6	4.1	10.9*	-8.3	0.2
O=NN(CCc1ccncc1)c1ccc(OCc2ccccc2)cc1	2.5	387.7*	6.7	0.7	15.1	-0.4
Cc1nc(SCC(N)=O)c(C#N)c(C)c1C	-2.1	-0.3	28.8	0.0	-4.7	i
Cc1cccc(NC(=O)NNC(=O)c2cc3ccccc3cc2O)c1C	/	-1.0	-8.7	0.3	3.0	-0.4
S=C(Nc1ccc(Cl)c(Cl)c1)NC1CCCCC1	/	190.5*	10.8	1.1	-4.0	i
CCCCN(C(=O)c1cccc(S(=O)(=O)N2CCOCC2)c1)c1c(N)n(CCC)c(=O)[nH]c1=O	/	0.3	17.4	0.7	10.1	-3.6
CCCCN1/C(=C/c2ccc3ccccc3[n+]2CC)Sc2ccccc21	/	128.2*	0.8	/	9.0	0.2
Cc1ccc(O)c(C2=NNC(O)(C(F)(F)F)C2)c1 (stereo not drawn)	/	38.9*	-27.7	/	2.0	i
COC(=O)c1ccsc1NC(=O)CN1C(=O)CCC1=O	-1.9	-1.4	14.2	-0.5	4.1	-0.2
CCCOc1ccc(C2=CC(=O)C[C@H](c3ccc(OC)cc3)C2)cc1	-0.5	0.9	/	0.2	60.3*	i
